PMC7819943, “Rice protein-binding microarrays: a tool to detect cis-acting elements near promoter regions in rice”
Whole data set: some 39,000 sequences, median “fluorescence intensity (a.u.)” near 4,300, cut for the highest 2% near 39,000. Many of the other results were omitted from the sample, so the highest values are more common in it than they were.

Each sequence was assayed against T1, OsSMF1 (Oryza sativa, UniProt Q6ZLB0 1-436) (assay: protein-binding microarray (RPBM); PBS, 2% BSA, 51.3 ng/ul salmon testes DNA, 50 uM zinc acetate, 200 nM TF, 25 C, 1 h; high values mean tight binding). Conditions: protein: recombinant; tags: N-terminal polyhistidine and DsRed monomer fusion (pET32a); chain copies: 2; label: CyDye5-dUTP incorporated in the synthesized complementary strand; 3' TTTTT single-stranded linker to array surface; dsDNA, one strand shown.
T1 sequence: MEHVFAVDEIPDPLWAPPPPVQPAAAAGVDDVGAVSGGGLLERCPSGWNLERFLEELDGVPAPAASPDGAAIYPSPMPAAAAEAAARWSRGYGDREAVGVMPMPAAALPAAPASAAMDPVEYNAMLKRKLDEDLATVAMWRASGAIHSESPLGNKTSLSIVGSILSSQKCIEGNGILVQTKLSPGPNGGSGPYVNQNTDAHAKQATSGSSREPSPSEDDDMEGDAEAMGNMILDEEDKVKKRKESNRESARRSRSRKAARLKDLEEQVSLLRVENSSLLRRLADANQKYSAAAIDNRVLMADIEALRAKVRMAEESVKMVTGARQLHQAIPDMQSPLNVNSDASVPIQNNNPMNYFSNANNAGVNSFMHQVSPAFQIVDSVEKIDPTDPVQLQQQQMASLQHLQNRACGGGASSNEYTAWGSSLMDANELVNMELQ
In short: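 Ni–NTA purification followed expression in E. coli BL21-CodonPlus of transcription factors fused N-terminally to a polyhistidine tag and DsRed. At 200 nM in PBS with 2% BSA, salmon testes DNA and 50 µM zinc acetate, the protein was incubated for 1 h at 25 °C with a custom Agilent array that had been primer-extended with Cy5-dUTP and blocked with 2% BSA. After washing, the array was read on an Axon 4000B scanner. The binding signal is per-feature fluorescence intensity in arbitrary units.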
“GATTAATACGACTACTGTCATACGTACTGTACATGTCATGCGGAGTCACCTAGTGCAG” was tested, and the binding signal was 3720 fluorescence intensity (a.u.).
With “CCAACTTTTCCATCACATCGTTCCAATTTCAACCAAACTTCGGAGTCACCTAGTGCAG” the binding signal was 21900 fluorescence intensity (a.u.).
With “CCATCTGCGGCGTACTTGCCACTTTTCTTCGATCGGCACCCGGAGTCACCTAGTGCAG” the binding signal was 3550 fluorescence intensity (a.u.).
“TGACCTAATACATTCATGCTGACTAGCGTTTACGTGGCAACGGAGTCACCTAGTGCAG” was tested, and the binding signal was 14100 fluorescence intensity (a.u.).
With “GATCAATCATCCTTGTTCACAAGGCTGCCTGACATGGATGCGGAGTCACCTAGTGCAG” the binding signal was 3730 fluorescence intensity (a.u.).
In the case of “CATCGTCCGCCGTGACACGCTGGCGGAGTCCGTGGTGCTACGGAGTCACCTAGTGCAG”, the binding signal is reported as 5010 fluorescence intensity (a.u.).
In the case of “TGGCTTCACTTGCAACGGTACAAGAACCACCATCACTTCCCGGAGTCACCTAGTGCAG”, the binding signal is reported as 40100 fluorescence intensity (a.u.).
With “TTATTTTGGAACTGGACCTATCTAATTTCTCCTAGTCAGACGGAGTCACCTAGTGCAG” the binding signal was 3780 fluorescence intensity (a.u.).
In the case of “ACATCACCACCCACCTCACCCTGCCGCTCCCGAGCGCGATCGGAGTCACCTAGTGCAG”, the binding signal is reported as 4000 fluorescence intensity (a.u.).
For “ACAGCGTAGGCTTTTCTTTCACGTCACCACGCGTACGCGACGGAGTCACCTAGTGCAG”, the binding signal was 6560 fluorescence intensity (a.u.).
With “AGCAGTAACCACGAAAGCGCTCGGCTCCACACGCCACGCACGGAGTCACCTAGTGCAG” the binding signal was 3280 fluorescence intensity (a.u.).
“CGCCGCCACAACCGCGCGCCGTCACCGCCGCGTGCCGTCACGGAGTCACCTAGTGCAG” was tested, and the binding signal was 5070 fluorescence intensity (a.u.).
In the case of “AGAATCGCTTATATTATGGGACGGACGTAACATATAGAAGCGGAGTCACCTAGTGCAG”, the binding signal is reported as 41100 fluorescence intensity (a.u.).
For “GATCAACCTTATTTCTGCAAGCAAATCAAAGAAACAAGCACGGAGTCACCTAGTGCAG”, the binding signal was 41700 fluorescence intensity (a.u.).
With “CACCCTTAAATCATATATGTGGTTTTAATATTTGGGGATGCGGAGTCACCTAGTGCAG” the binding signal was 33200 fluorescence intensity (a.u.).
“TCGTCGACTACGTGTTGGTGTTTCATGCCGCCAAGTCGACCGGAGTCACCTAGTGCAG” was tested, and the binding signal was 5250 fluorescence intensity (a.u.).
“CATCCGTCGCTTCGCTTTCGTTCGAACGCGTTGGACCCAGCGGAGTCACCTAGTGCAG” was tested, and the binding signal was 3160 fluorescence intensity (a.u.).
In the case of “GCTGCTGCACCACGTCCTTCCTCTTCCTCGCCCCACCACCCGGAGTCACCTAGTGCAG”, the binding signal is reported as 6380 fluorescence intensity (a.u.).
“GACTCCCGCGTGCTCGCCGCGCCGCCCACCGTCACCGCCTCGGAGTCACCTAGTGCAG” was tested, and the binding signal was 3230 fluorescence intensity (a.u.).
“AATAAATAGGCCTGACGTGAGGCCCACTCGCCACGTCAGCCGGAGTCACCTAGTGCAG” was tested, and the binding signal was 44900 fluorescence intensity (a.u.).
“TTTTCTTCTGTTCGTGTGCGTGCTCGCGCCTTTCTTGCTTCGGAGTCACCTAGTGCAG” was tested, and the binding signal was 4250 fluorescence intensity (a.u.).
In the case of “CAGGATGCCACGTCAGCGCCCTCTATCTCTTTCCCCTCCTCGGAGTCACCTAGTGCAG”, the binding signal is reported as 51300 fluorescence intensity (a.u.).
In the case of “TTACGATCACCGAAAAGTGGTAGCGTACGTGTTGAGTGTGCGGAGTCACCTAGTGCAG”, the binding signal is reported as 4140 fluorescence intensity (a.u.).
For “TATATTTCATTAATATAAATAAAATTAAAATGTTACTTAACGGAGTCACCTAGTGCAG”, the binding signal was 25600 fluorescence intensity (a.u.).
For “AGTGGCAGGGGTGTGGGGATTGCCGGCTTGCCGCGGAGGACGGAGTCACCTAGTGCAG”, the binding signal was 3530 fluorescence intensity (a.u.).
“AAGAGGATGGCTGGGAGGATGACATGTGGAGCCCACATGGCGGAGTCACCTAGTGCAG” was tested, and the binding signal was 4450 fluorescence intensity (a.u.).
For “CTCTTCATTTGTTAATTTAATTTGATTAATTCAGTGCTTCCGGAGTCACCTAGTGCAG”, the binding signal was 64900 fluorescence intensity (a.u.).
“CCACGCGCTCTATAAGTAGACGGCTCTTCGGCGCGTGTCACGGAGTCACCTAGTGCAG” was tested, and the binding signal was 3400 fluorescence intensity (a.u.).
For “CAGAATATTTTGTCAGTCACTCTTGATCACTCTAGCAACACGGAGTCACCTAGTGCAG”, the binding signal was 3980 fluorescence intensity (a.u.).
For “AAATATAATAAATTTAATGTTAACATATTTTACACGTAAGCGGAGTCACCTAGTGCAG”, the binding signal was 9740 fluorescence intensity (a.u.).
“CAACATTAGCAATTAAAATTGCGGGTTATTTGTAAAAGTCCGGAGTCACCTAGTGCAG” was tested, and the binding signal was 32000 fluorescence intensity (a.u.).
In the case of “ATGGGCCATGGCCCATCCGTGCCACGTGTCGCATGCTCCTCGGAGTCACCTAGTGCAG”, the binding signal is reported as 27900 fluorescence intensity (a.u.).
In the case of “TGAAAATGGTGTTGGCATCATAAAATATTTAACCAACCCCCGGAGTCACCTAGTGCAG”, the binding signal is reported as 3150 fluorescence intensity (a.u.).
“ATATACAGTACACGTTCTTGCCCTCATTGCCACATAGTACCGGAGTCACCTAGTGCAG” was tested, and the binding signal was 4020 fluorescence intensity (a.u.).
In the case of “TCAAATTGAAAGTTTCCAAAATTTTCAAATCTGGACTTGACGGAGTCACCTAGTGCAG”, the binding signal is reported as 43500 fluorescence intensity (a.u.).
“GTGATTTATCCGAGCAGAGTGGCGGCGGCTTCGCCGAGTACGGAGTCACCTAGTGCAG” was tested, and the binding signal was 39600 fluorescence intensity (a.u.).
“CAAAAGTTTTGACGTGTCACATCGGATATACGGACACACACGGAGTCACCTAGTGCAG” was tested, and the binding signal was 10800 fluorescence intensity (a.u.).
In the case of “CGCGGTCGACCCACCGTCTGCCACGTCAGCTTGCTGCCCACGGAGTCACCTAGTGCAG”, the binding signal is reported as 25600 fluorescence intensity (a.u.).
In the case of “CGGAGTGGCCAGCGTGGTGACAAGCGCGACGTGGCGGCTTCGGAGTCACCTAGTGCAG”, the binding signal is reported as 6830 fluorescence intensity (a.u.).
“GACATGAATTTTCCATCATATATTCATGCGGTTCATTATGCGGAGTCACCTAGTGCAG” was tested, and the binding signal was 4430 fluorescence intensity (a.u.).
“GAGTTGTCAAGGGATGTCATCCCGACGTCAACACGATGGCCGGAGTCACCTAGTGCAG” was tested, and the binding signal was 4620 fluorescence intensity (a.u.).
With “TTGTCCGATGTGGCAGTTGAGTCAGCATGAGACCCACGTACGGAGTCACCTAGTGCAG” the binding signal was 14200 fluorescence intensity (a.u.).
